Measurements: PubChem BioAssay (EPA / NIEHS)
The source made the active and inactive calls. Rule for the calls: active = hit-call score of the fitted dose curve at least 0.9, where 1 is the maximum; inactive = score below 0.9.

Experiments:
[1] = ATG_GLI_CIS: Attagene CIS-FACTORIAL HepG2 Assay for human Zinc Finger Protein GLI1 (AID 2282945); conditions: HepG2, Attagene cis-factorial reporter mRNA, GLI element; actives raise or lower the signal
How it was run: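 HepG2 cells transiently transfected with cis-promoter multiplexed reporter units report endogenous transcription factor activity. After 24 h chemical exposure, reporter mRNA was quantified by RT-PCR, 6-FAM labelling, HpaI digestion and capillary electrophoresis, with bidirectional fitting against DMSO.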

[2] = molecular target: Bile acid receptor (Homo sapiens) (UniProt Q96RI1); experiment: ATG_IR1_CIS: Attagene CIS-FACTORIAL HepG2 Assay for human Nuclear Receptor Subfamily 1 Group H Member 4 (NR1H4), IR1 submotif (AID 2282946); conditions: IR1 reporter transcription, actives raise or lower the signal
How it was run: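 Transient MRTU transfection, HepG2; 24 h dosing; RNA → RT-PCR → 6-FAM primer extension → HpaI digest → capillary electrophoresis fluorescence. Gain/loss of signal fitted relative to DMSO.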

[3] = ATG_ISRE_CIS: Attagene CIS-FACTORIAL HepG2 Assay for human Interferon Regulatory Factor 1 (IRF1) binding to an Interferon-Stimulated Response Element (ISRE) (AID 2282948); conditions: HepG2 ISRE cis-reporter (Attagene), mRNA transcription readout; actives raise or lower the signal
How it was run: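 Transfected HepG2 (multiple reporter transcription units, cis elements) dosed 24 h. RNA → oligo(dT) RT → PCR → 6-FAM primer extension → HpaI → CE. DMSO = negative control/baseline.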

[4] = ATG_M_32_CIS: Attagene CIS-FACTORIAL HepG2 Assay for M32 Transcription Factor (Internal Marker) (AID 2282949); conditions: HepG2 Attagene cis-factorial M32 reporter, mRNA; actives raise or lower the signal;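 note: background control marker of the multiplexed CIS panel rather than a real target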
How it was run: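 Fluorescent capillary electrophoresis peaks of HpaI-digested, FAM-labelled RT-PCR reporter products give the signal. Source: transiently transfected human liver HepG2 cells, 24 h after chemical dosing; bidirectional fitting against DMSO.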

[5] = ATG_M_06_CIS: Attagene CIS-FACTORIAL HepG2 Assay for M06 Transcription Factor (Internal Marker) (AID 2282950); conditions: HepG2 Attagene CIS-FACTORIAL M06 internal marker reporter; actives raise or lower the signal
How it was run: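 Read-out is fluorescence of labelled reporter cDNA fragments resolved by capillary electrophoresis after RT-PCR. Cells: HepG2 carrying transfected cis-promoter reporter units, treated 24 h. Gain or loss of signal fitted relative to DMSO.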

[6] = molecular target: Hypoxia-inducible factor 1-alpha (Homo sapiens) (UniProt Q16665); experiment: ATG_HIF1a_CIS: Attagene CIS-FACTORIAL HepG2 Assay for human Hypoxia Inducible Factor 1 (HIF1A) (AID 2282951); conditions: HepG2 Attagene cis-factorial HIF1a reporter transcription; actives raise or lower the signal
How it was run: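 Dosed 24 h, transfected HepG2 cells yielded total RNA whose reporter transcripts were RT-PCR-amplified and sized by capillary electrophoresis using fluorescent labelling; DMSO defined baseline, with gain and loss of signal both fitted.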

[7] = molecular target: Hepatocyte nuclear factor 6 (Homo sapiens) (UniProt Q9UBC0); experiment: ATG_HNF6_CIS: Attagene CIS-FACTORIAL HepG2 Assay for human Hepatocyte Nuclear Factor 6 (HNF6) (AID 2282952); conditions: HepG2 Attagene cis-factorial HNF6 reporter transcription; actives raise or lower the signal
How it was run: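 HepG2 cells transiently transfected with cis-element-driven multiplexed reporter units measuring endogenous transcription factor activity. After 24 h exposure, reporter mRNA quantified by RT-PCR, FAM-labelled fragments and capillary electrophoresis; bidirectional fitting versus DMSO.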

[8] = ATG_MRE_CIS: Attagene CIS-FACTORIAL HepG2 Assay for human Metal Responsive Element (MRE) (AID 2282954); conditions: HepG2 MRE cis-reporter transcription, Attagene multiplex; actives raise or lower the signal
How it was run: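 Step one: transfect HepG2 with cis-regulated reporter units. Step two: dose 24 h. Step three: isolate RNA, RT-PCR, 6-FAM label, HpaI digest, capillary electrophoresis. Fit bidirectionally to DMSO.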

[9] = ATG_PBREM_CIS: Attagene CIS-FACTORIAL HepG2 Assay for human Phenobarbital-responsive Enhancer Module (PBREM) (AID 2282955); conditions: HepG2 PBREM cis-reporter, Attagene multiplexed transcription; actives raise or lower the signal
How it was run: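 Transfected liver-derived HepG2 cells exposed 24 h; PBREM reporter transcript quantified via RT-PCR and capillary electrophoresis, with activity in either direction referenced to DMSO.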

[10] = molecular target: Paired box protein Pax-6 (Homo sapiens) (UniProt P26367); experiment: ATG_Pax6_CIS: Attagene CIS-FACTORIAL HepG2 Assay for human Paired Box 6 (PAX6) (AID 2282956); conditions: HepG2 CIS-FACTORIAL PAX6 reporter transcription, RNA readout; actives raise or lower the signal
How it was run: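 Transient MRTU transfection of HepG2 → compound exposure 24 h → TriZol RNA, oligo(dT) RT → PCR, 6-FAM primer extension, HpaI cut → capillary electrophoresis; activity fitted both directions against DMSO.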

[11] = ATG_PXRE_CIS: Attagene CIS-FACTORIAL HepG2 Assay for human Pregnane X Receptor Element (PXRE) (AID 2282957); conditions: HepG2 Attagene CIS-FACTORIAL PXRE reporter, mRNA; actives raise or lower the signal
How it was run: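 HepG2 cells transiently transfected with cis-element-driven multiplexed reporter units; after 24 h chemical exposure, reporter mRNA measured by RT-PCR, 6-FAM labelling, HpaI digestion and capillary electrophoresis. Bidirectional fitting relative to DMSO.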

[12] = ATG_RORE_CIS: Attagene CIS-FACTORIAL HepG2 Assay for human RAR-related Orphan Receptor Element (RORE) (AID 2282959); conditions: HepG2 Attagene cis-factorial RORE reporter, mRNA; actives raise or lower the signal
How it was run: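 Transiently transfected HepG2 reporter cells were treated 24 h. Reporter transcripts were detected by RT-PCR and capillary electrophoresis, with bidirectional fitting against DMSO.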

[13] = ATG_Sox_CIS: Attagene CIS-FACTORIAL HepG2 Assay for human SRY-box transcription factor (SOX) (AID 2282960); conditions: HepG2 Attagene cis-factorial SOX reporter, mRNA; actives raise or lower the signal
How it was run: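 Gain- or loss-of-signal endpoint, fitted bidirectionally with DMSO as negative control. Based on reporter mRNA from transfected HepG2 cells harvested 24 h post-treatment and quantified via RT-PCR and capillary electrophoresis.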

[14] = molecular target: Transcription factor Sp1 (Homo sapiens) (UniProt P08047); experiment: ATG_Sp1_CIS: Attagene CIS-FACTORIAL HepG2 Assay for human Specificity Protein 1 (Sp1) (AID 2282961); conditions: HepG2 Sp1 cis-reporter transcription, actives raise or lower the signal
How it was run: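 Endpoint reflects endogenous Sp1 transcriptional activity, not an exogenous fusion protein: HepG2 cells with transfected cis-regulated reporters, 24 h dosing, RT-PCR/capillary electrophoresis mRNA read-out, DMSO-normalised bidirectional fit.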

[15] = ATG_SREBP_CIS: Attagene CIS-FACTORIAL HepG2 Assay for human Sterol Regulatory Element Binding (SREBP) (AID 2282962); conditions: HepG2 Attagene cis-factorial SREBP reporter, mRNA; actives raise or lower the signal
How it was run: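 Transfected HepG2 (cis-regulated reporter library, endogenous TFs) → compound 24 h → total RNA → oligo(dT) RT → reporter-specific PCR → FAM primer extension, HpaI cut → CE fluorescence. Fit bidirectional vs DMSO.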

[16] = molecular target: Signal transducer and activator of transcription 3 (Homo sapiens) (UniProt P40763); experiment: ATG_STAT3_CIS: Attagene CIS-FACTORIAL HepG2 Assay for human Signal Transducer and Activator of Transcription 3 (STAT3) (AID 2282963); conditions: HepG2, Attagene cis-factorial STAT3 reporter transcription; actives raise or lower the signal
How it was run: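 Transcript-level reporter assay. HepG2 transient MRTU transfection, 24 h exposure, fluorescence detection after RT-PCR and CE; DMSO baseline.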

[17] = ATG_TA_CIS: Attagene CIS-FACTORIAL HepG2 Assay for human TA Basal Promoter (AID 2282964); conditions: HepG2 Attagene CIS-factorial TA basal promoter reporter; actives raise or lower the signal
How it was run: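 Read-out: fluorescent reporter-transcript fragments resolved by capillary electrophoresis after RT-PCR and HpaI digestion. Source: HepG2 cells carrying transiently transfected multi-reporter cis constructs, treated 24 h. Endpoint fitted bidirectionally relative to DMSO.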

[18] = ATG_PPRE_CIS: Attagene CIS-FACTORIAL HepG2 Assay for human Peroxisome Proliferator-activated Response Element (PPRE) (AID 2282958); conditions: HepG2 PPRE cis-element reporter, Attagene transcription factor profiling; actives raise or lower the signal
How it was run: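 Measured endpoint: PPRE-controlled reporter mRNA, detected by RT-PCR and capillary electrophoresis fluorescence, from transiently transfected HepG2 cells 24 h after dosing. Curves fitted in both directions using DMSO baseline.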

[19] = ATG_GRE_CIS: Attagene CIS-FACTORIAL HepG2 Assay for human Glucocorticoid Response Elements (GRE) (AID 2282947); conditions: HepG2 GRE cis-reporter, Attagene multiplex mRNA; actives raise or lower the signal
How it was run: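 Following 24 h chemical exposure of transiently transfected HepG2 cells, total RNA was reverse-transcribed and reporter cDNA amplified, fluorescently labelled and sized by capillary electrophoresis. Signal gain or loss was fitted relative to DMSO vehicle.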

[20] = molecular target: Heat shock factor protein 1 (Homo sapiens) (UniProt Q00613); experiment: ATG_HSE_CIS: Attagene CIS-FACTORIAL HepG2 Assay for human Heat Shock Transcription Factor 1 (HSE) (AID 2282953); conditions: HepG2 HSE cis-reporter, Attagene RNA transcription; actives raise or lower the signal
How it was run: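 HepG2, transient MRTU transfection, cis-promoter reporters (endogenous TF activity). 24 h compound. RNA → oligo(dT) RT → PCR → 6-FAM primer extension → HpaI cut → CE. Bidirectional fit vs DMSO.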

Measured: AC50

Chain of Transcription factor Sp1 (Homo sapiens) (P08047 whole entry, looked up, the tested form may be a part): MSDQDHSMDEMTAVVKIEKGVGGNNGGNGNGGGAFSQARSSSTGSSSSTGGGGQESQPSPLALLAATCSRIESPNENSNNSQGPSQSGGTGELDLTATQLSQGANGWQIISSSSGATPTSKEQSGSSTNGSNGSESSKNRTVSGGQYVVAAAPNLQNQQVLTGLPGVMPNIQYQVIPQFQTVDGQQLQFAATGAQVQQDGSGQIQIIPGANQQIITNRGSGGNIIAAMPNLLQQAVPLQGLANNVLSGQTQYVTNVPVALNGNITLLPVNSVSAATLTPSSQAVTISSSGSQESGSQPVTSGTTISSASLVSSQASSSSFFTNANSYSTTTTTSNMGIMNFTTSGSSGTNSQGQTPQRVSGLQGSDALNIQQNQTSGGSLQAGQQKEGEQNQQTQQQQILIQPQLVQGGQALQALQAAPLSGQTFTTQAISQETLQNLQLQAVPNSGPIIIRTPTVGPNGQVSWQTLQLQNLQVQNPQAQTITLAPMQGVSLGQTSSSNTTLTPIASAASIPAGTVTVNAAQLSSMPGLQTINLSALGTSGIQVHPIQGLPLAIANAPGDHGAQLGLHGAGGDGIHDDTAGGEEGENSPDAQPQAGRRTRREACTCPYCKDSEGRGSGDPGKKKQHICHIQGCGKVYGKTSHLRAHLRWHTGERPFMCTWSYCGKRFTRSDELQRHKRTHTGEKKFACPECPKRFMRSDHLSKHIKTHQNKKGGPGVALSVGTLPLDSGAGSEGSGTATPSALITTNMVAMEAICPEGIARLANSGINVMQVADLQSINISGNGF
Chain of Hypoxia-inducible factor 1-alpha (Homo sapiens) (Q16665 whole entry, looked up): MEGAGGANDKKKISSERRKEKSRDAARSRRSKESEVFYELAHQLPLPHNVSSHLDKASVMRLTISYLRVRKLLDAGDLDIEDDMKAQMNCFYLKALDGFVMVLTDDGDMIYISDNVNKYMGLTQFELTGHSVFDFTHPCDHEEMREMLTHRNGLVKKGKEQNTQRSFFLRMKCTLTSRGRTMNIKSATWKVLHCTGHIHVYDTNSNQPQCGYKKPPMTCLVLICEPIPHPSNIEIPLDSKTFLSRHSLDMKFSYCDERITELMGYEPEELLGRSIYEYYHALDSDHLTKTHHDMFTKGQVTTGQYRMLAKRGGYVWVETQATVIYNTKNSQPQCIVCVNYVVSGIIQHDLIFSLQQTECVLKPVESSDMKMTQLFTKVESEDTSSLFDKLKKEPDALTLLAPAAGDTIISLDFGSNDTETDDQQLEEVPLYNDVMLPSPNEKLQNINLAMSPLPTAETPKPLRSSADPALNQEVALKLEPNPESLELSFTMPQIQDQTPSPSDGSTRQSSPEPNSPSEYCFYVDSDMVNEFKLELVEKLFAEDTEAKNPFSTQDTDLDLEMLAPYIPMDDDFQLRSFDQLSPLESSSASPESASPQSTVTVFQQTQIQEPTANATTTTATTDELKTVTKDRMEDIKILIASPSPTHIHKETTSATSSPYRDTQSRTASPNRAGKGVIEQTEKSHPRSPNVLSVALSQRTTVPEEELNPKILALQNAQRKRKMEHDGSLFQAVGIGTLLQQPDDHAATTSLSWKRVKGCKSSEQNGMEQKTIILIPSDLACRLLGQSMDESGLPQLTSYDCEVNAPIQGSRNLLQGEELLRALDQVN
Chain of Signal transducer and activator of transcription 3 (Homo sapiens) (P40763 whole entry, looked up): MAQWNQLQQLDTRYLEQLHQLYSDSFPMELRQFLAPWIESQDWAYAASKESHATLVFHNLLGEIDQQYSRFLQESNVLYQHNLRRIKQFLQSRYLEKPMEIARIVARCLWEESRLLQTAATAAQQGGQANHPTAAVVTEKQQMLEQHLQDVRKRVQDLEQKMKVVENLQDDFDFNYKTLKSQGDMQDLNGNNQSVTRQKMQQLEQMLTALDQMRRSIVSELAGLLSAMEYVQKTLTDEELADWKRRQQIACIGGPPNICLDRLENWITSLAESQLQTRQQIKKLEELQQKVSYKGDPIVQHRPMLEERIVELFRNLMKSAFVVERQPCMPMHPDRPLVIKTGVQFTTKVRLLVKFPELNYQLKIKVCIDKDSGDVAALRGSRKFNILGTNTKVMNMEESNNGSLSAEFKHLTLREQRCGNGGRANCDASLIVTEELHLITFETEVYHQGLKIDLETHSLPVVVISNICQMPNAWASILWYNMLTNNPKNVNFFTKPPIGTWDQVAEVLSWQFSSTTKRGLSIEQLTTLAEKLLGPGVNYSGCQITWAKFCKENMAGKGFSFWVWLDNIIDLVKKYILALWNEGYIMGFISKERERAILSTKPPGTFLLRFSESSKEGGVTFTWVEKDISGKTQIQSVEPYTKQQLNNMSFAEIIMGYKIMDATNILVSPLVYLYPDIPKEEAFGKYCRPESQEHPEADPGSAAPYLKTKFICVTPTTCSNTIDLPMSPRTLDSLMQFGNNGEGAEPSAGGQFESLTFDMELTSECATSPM
Chain of Bile acid receptor (Homo sapiens) (Q96RI1 whole entry, looked up): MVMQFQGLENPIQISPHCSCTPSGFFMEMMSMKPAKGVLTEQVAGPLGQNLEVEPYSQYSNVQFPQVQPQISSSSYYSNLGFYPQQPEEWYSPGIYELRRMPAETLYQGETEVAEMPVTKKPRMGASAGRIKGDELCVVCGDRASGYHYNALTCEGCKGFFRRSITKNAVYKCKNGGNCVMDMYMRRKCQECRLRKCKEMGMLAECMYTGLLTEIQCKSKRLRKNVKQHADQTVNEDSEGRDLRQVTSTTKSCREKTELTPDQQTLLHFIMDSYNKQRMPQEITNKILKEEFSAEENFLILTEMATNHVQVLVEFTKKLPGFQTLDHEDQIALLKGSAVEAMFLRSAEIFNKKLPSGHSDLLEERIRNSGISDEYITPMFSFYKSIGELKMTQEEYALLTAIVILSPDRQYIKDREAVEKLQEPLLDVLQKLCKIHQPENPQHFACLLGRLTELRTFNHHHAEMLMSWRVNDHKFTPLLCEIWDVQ
Chain of Paired box protein Pax-6 (Homo sapiens) (P26367 whole entry, looked up): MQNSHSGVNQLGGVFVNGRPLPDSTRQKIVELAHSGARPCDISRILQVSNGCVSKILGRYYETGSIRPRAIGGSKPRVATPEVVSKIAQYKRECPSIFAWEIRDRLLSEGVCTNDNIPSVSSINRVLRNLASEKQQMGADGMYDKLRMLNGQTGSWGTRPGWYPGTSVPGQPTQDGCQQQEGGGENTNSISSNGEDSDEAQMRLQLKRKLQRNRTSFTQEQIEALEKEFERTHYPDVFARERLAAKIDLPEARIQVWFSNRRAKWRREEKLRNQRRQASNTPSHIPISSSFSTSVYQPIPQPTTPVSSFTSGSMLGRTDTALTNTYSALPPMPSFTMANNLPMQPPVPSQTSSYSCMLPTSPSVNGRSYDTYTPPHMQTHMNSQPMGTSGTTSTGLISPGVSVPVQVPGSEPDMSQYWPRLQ
Chain of Hepatocyte nuclear factor 6 (Homo sapiens) (Q9UBC0 whole entry, looked up, the tested form may be a part): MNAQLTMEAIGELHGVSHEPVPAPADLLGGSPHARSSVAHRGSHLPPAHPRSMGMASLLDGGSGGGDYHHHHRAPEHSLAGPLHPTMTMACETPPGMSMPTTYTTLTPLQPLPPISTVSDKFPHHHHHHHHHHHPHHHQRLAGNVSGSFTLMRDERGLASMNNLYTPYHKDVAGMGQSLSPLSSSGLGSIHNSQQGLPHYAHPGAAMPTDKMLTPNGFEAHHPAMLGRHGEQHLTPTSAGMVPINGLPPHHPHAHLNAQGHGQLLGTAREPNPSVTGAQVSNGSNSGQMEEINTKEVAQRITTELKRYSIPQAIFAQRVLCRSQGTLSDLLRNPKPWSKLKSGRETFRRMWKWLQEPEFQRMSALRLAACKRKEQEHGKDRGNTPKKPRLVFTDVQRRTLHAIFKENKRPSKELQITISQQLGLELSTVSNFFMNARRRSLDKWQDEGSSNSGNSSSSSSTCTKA
Chain of Heat shock factor protein 1 (Homo sapiens) (Q00613 whole entry, looked up): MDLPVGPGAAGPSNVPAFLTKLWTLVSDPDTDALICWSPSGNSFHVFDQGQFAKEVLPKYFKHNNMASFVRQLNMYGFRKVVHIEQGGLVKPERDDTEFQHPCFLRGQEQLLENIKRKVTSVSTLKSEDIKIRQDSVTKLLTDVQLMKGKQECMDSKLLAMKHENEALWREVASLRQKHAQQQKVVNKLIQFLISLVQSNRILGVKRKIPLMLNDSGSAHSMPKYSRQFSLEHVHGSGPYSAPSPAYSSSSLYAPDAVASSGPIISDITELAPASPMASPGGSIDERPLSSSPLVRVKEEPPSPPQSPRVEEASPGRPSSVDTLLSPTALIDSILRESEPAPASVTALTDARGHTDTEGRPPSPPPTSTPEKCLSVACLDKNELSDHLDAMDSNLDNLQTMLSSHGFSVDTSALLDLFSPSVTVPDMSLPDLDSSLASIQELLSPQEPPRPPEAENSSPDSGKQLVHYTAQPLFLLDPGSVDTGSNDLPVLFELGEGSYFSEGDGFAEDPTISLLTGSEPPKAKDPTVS

Nc1ccc(C(=O)O)cc1
inactive: [1] | [2] | [3] | [4] | [5] | [6] | [7] | [8] | [9] | [10] | [11] | [12] | [13] | [14] | [15] | [16] | [17]

C=CC(=O)OCCCCCCOC(=O)C=C
inactive: [1] | [4] | [5] | [6] | [7] | [11] | [18] | [14] | [16]
active: [2] 42.5 µM | [3] 75.3 µM | [10] 75.7 µM | [15] 100 µM

O=C(Cl)c1ccc(C(=O)Cl)cc1
inactive: [1] | [19] | [3] | [4] | [5] | [6] | [7] | [20] | [8] | [9] | [10] | [11] | [18] | [12] | [13] | [14] | [15] | [17]

CCCCCC1=CCCC1=O
active: [4] 148 µM | [11] 27.4 µM
inactive: [1] | [2] | [3] | [5] | [6] | [8] | [10] | [18] | [13] | [14] | [15] | [16] | [17]

Oc1ccccc1Cc1ccccc1O
active: [3] 149 µM | [6] 134 µM | [8] 124 µM | [10] 100 µM | [11] 26.3 µM | [15] 64.5 µM
inactive: [1] | [19] | [4] | [5] | [7] | [20] | [9] | [18] | [12] | [13] | [14] | [16]

C=C[Si](OCCOC)(OCCOC)OCCOC
inactive: [1] | [19] | [3] | [4] | [5] | [6] | [7] | [20] | [8] | [9] | [10] | [18] | [14] | [15] | [16] | [17]
active: [11] 1.74 µM

Oc1ccc(-c2ccccc2)c(Cl)c1
inactive: [1] | [19] | [3] | [4] | [5] | [7] | [20] | [9] | [10] | [11] | [13] | [14] | [15] | [17]
active: [6] 8.12 µM | [8] 52.9 µM | [18] 33.4 µM | [12] 33.4 µM
